In PubChem BioAssay one finds composite z-score and z-score data, which are given here for 21 molecules.

Activity calls are given as the source filed them. Unless noted, the rule behind the calls is not given here.

The subject of test [1] is XIP peptide (Xip251-270) binding. Put plainly: XIP fragment 251-270 binding compounds – biochemical, small-molecule microarray, fluorescence 635/667 nm, 0.1 µg/mL protein, primary screen (AID 1182). Conditions: fluorescent protein binding, 635 nm, higher = more signal, called active from +8 up or from −8 down.
The test system of the next test is XIP peptide (Xip251-270). As to the kind of experiment: compounds binding XIP fragment 251-270 – biochemical, small-molecule microarray, fluorescence 635/667 nm, 0.5 µg/mL protein, primary screen (AID 1183). Conditions: fluorescence 635 nm, higher = more signal.
The nature of test [2]: blood-stage malaria parasite viability loss – strain 3D7, DAPI fluorescence, 100 nL, primary screen (AID 1184).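 Note: parasites grown inside human red blood cells in medium with human serum.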 Conditions: P. falciparum 3D7 growth, 3 d, higher = more signal.
For test [3], the target named is Homeobox protein Hox-A13 (Mus musculus) (UniProt Q62424). As to the kind of experiment: disruptors of Hoxa13 oligonucleotide interaction – biochemical, fluorescence polarization, labeled oligonucleotide, primary screen (AID 1185). Conditions: Hoxa13:DNA binding, 15 min, higher = more signal, called active from +8 up or from −8 down.
Test [4] in a line: blockers of DNA damage checkpoint Chk1 activation – imaging, HeLa, hydroxyurea, phospho-Chk1 antibody, percent positive cells, primary screen (AID 1186). Conditions: hydroxyurea-induced phospho-Chk1 immunofluorescence imaging, higher = more signal.
Test [5] can be described thus: blockers of DNA damage checkpoint Chk1 activation – imaging, HeLa, hydroxyurea, phospho-Chk1 nuclear intensity, primary screen (AID 1187). Conditions: hydroxyurea-induced phospho-Chk1 immunofluorescence imaging, higher = more signal.

Chain of Homeobox protein Hox-A13 (Mus musculus) (Q62424 whole entry, looked up): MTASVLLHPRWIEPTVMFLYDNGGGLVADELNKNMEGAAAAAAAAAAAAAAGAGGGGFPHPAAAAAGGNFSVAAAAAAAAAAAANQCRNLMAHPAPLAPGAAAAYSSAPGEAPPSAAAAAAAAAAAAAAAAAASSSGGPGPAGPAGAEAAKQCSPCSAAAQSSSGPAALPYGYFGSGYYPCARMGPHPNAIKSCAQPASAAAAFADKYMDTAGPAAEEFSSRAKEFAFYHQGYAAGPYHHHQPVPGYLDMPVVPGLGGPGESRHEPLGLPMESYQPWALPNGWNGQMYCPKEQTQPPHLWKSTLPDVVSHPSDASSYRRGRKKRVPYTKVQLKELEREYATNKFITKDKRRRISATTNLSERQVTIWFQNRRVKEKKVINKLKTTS

Take `C=CCOC(=O)[C@H]1[C@@H]2C(=O)O[C@@H](c3ccccc3)[C@@H](c3ccccc3)N2[C@@H](c2ccc(OCCOC(=O)[C@H]3C[C@H]4C(=O)N[C@@H](CC(C)C)C(=O)N4[C@H]3c3ccc(O)cc3)cc2)[C@]12C(=O)Nc1ccc(I)cc12`: the composite z-score in test [1] is 0.626 (inactive); with XIP peptide (Xip251-270), 0.75. For the same molecule, the z-score was -0.061 in test [2], 6.65 (inactive) in test [3], 0.293 (inactive) in test [4] and 0.198 (inactive) in test [5].

In the case of `CN1C(=O)C2C=CC(C(O)c3ccc(-c4ccccc4)s3)N(N(c3ccccc3)c3ccccc3)C2C1=O` (stereo unspecified), the figures for the composite z-score (in test [1]; with XIP peptide (Xip251-270)) were 0.254 (inactive) and 0.322, respectively. Further, the z-score in test [2] is 0.33; in test [3], 0.329 (inactive); in test [4], 0.288 (inactive); in test [5] it was -0.108 (inactive).

For `COCCOC(=O)N1C(=O)[C@@]2(c3cc(C#CCCO)ccc31)[C@H](C(=O)N1CCc3cc(OC)c(OC)cc3C1)[C@H]1C(=O)O[C@H](c3ccccc3)[C@H](c3ccccc3)N1[C@@H]2c1ccc(O)cc1`, the composite z-score is 1.55 (inactive) in test [1] and 0.798 with XIP peptide (Xip251-270). The z-score is -0.439 in test [2], -2.01 (inactive) in test [3], -0.463 (inactive) in test [4] and -0.656 (inactive) in test [5].

With `CC(C)(C)OC(=O)CC[C@@]1(C(N)=O)N=C(c2ccc(OCCCO)cc2)O[C@@H]1c1ccccc1`, the composite z-score in test [1] was 0.222 (inactive); in the test with XIP peptide (Xip251-270), 0.355. Besides, the z-score in test [2] was -0.589; in test [3] it was -3.33 (inactive); in test [4], 0.335 (inactive); in test [5] it was -0.0302 (inactive).

Consider `C=CCOC(=O)[C@H]1[C@@H]2C(=O)O[C@@H](c3ccccc3)[C@@H](c3ccccc3)N2[C@@H](c2ccc(OCCOC(=O)[C@@H]3C[C@@H]4C(=O)N[C@@H](CCCC[N+](C)(C)C)C(=O)N4[C@@H]3c3ccc(O)cc3)cc2)[C@]12C(=O)Nc1ccccc12`, for which the composite z-score was 0.543 (inactive) in test [1] and 0.637 with XIP peptide (Xip251-270). In addition, the z-score in test [2] is 0.327; in test [3], 6.39 (inactive); in test [4], -0.75 (inactive); in test [5], -0.282 (inactive).

For `COC(=O)[C@@]1(Cc2ccc(OC)cc2)[C@H]2c3cc(C(=O)N4CCCC4)n(Cc4ccc(OC)c(OC)c4)c3C[C@H]2CN1C(=O)c1ccccc1`, the composite z-score in test [1] was 1.27 (inactive); in the test with XIP peptide (Xip251-270), 0.653. Further, the z-score is -1.65 in test [2], -4.91 (inactive) in test [3], 0.666 (inactive) in test [4] and 0.699 (inactive) in test [5].

On to `CN1C(=O)C2C=CC(C(O)c3cccs3)N(Nc3ccccc3)C2C1=O` (stereo unspecified), for which the results for the composite z-score (in test [1]; in the test on XIP peptide (Xip251-270)) were 0.193 (inactive) and 0.356, respectively. The z-score in test [2] was 0.376; in test [3], -1.14 (inactive); in test [4] it was 0.482 (inactive); in test [5], 0.35 (inactive).

With `COC(=O)C(CC#Cc1ccc2c(c1)[C@]1(C(=O)N2)[C@H](C(=O)O)[C@H]2C(=O)O[C@H](c3ccccc3)[C@H](c3ccccc3)N2[C@@H]1c1ccc(O)cc1)C(=O)OC`, the composite z-score in test [1] is 0.12 (inactive); in the test on XIP peptide (Xip251-270) it was 0.713. The z-score was 0.49 in test [2], -6.07 (inactive) in test [3], -0.287 (inactive) in test [4] and -0.507 (inactive) in test [5].

On to `COC(=O)[C@@]1(Cc2ccccc2)[C@H]2c3cc(C(=O)N4CCCC4)n(Cc4cccc5ccccc45)c3C[C@H]2CN1C(=O)c1ccccc1`, for which the composite z-score was 0.112 (inactive) in test [1] and -0.569 with XIP peptide (Xip251-270). The z-score in test [2] is -1.35; in test [3] it was -3.06 (inactive); in test [4], 1.05 (inactive); in test [5], 0.243 (inactive).

As for `[N-]=[N+]=Nc1ccccc1C[C@]1(C(=O)NCC(O)CO)N=C(c2ccc(OCCCO)cc2)O[C@H]1c1ccccc1N=[N+]=[N-]` (stereo partly specified), the composite z-score was 0.0936 (inactive) in test [1] and -0.316 in the test on XIP peptide (Xip251-270). The z-score is -2.44 in test [2], -5.33 (inactive) in test [3], -0.467 (inactive) in test [4] and -0.312 (inactive) in test [5].

With `O=C(NCC(F)(F)F)[C@@H]1c2ccccc2C(=O)N(C2CCCCC2)[C@H]1c1ccc(CO)cc1`, the composite z-score is 0.0572 (inactive) in test [1] and 0.434 in the test with XIP peptide (Xip251-270). In addition, the z-score in test [2] is -0.676; in test [3], -3.32 (inactive); in test [4], 0.142 (inactive); in test [5], -0.156 (inactive).

`COc1ccc([Si](C)(C)[C@H]2[C@H](CCO)O[C@@]3(C(=O)N(C)c4c(Br)cc(C)cc43)[C@@H]2C)cc1`: the values for the composite z-score (in test [1]; in the test with XIP peptide (Xip251-270)) were 0.307 (inactive) and 0.837, respectively. The z-score was -2.71 in test [2], -5.78 (inactive) in test [3], -1.08 (inactive) in test [4] and -1.73 (inactive) in test [5].

Take `O=C1OCC=C[C@H]2OC34C=CCN(c5ccc6ccccc6c5)C(=O)[C@H]3N(CCCCCCO)C(=O)[C@@H]4[C@@H]12` (stereo partly specified): the composite z-score is 0.458 (inactive) in test [1] and 0.2 in the test on XIP peptide (Xip251-270). For the same molecule, the z-score in test [2] was -0.341; in test [3], -5.38 (inactive); in test [4], -0.261 (inactive); in test [5], -0.572 (inactive).

Turning to `COCCOC(=O)N1C(=O)[C@@]2(c3cc(C#Cc4ccc(OC)cc4)ccc31)[C@H](C(=O)N1CCCCCCC1)[C@H]1C(=O)O[C@H](c3ccccc3)[C@H](c3ccccc3)N1[C@@H]2c1ccc(OCCO)cc1`, the composite z-score was 2.79 (inactive) in test [1] and 0.635 in the test with XIP peptide (Xip251-270). In addition, the z-score in test [2] is -2; in test [3], -15.8 (active); in test [4] it was -0.442 (inactive); in test [5] it was -0.617 (inactive).

Turning to `CC(C)(C)OC(=O)CC[C@@]1(C(=O)NCC(O)CO)N=C(c2ccc(OCCCO)cc2)O[C@@H]1c1ccccc1N=[N+]=[N-]` (stereo partly specified), the composite z-score was 1.01 (inactive) in test [1] and 0.795 with XIP peptide (Xip251-270). Besides, the z-score in test [2] is -1.86; in test [3], -4.43 (inactive); in test [4], -0.436 (inactive); in test [5], -0.65 (inactive).

Take `O=C(NCc1ccc(F)cc1)[C@H]1C[C@H]2C(=O)N[C@@H](Cc3ccccc3)C(=O)N2[C@H]1c1ccc(O)cc1`: the composite z-score is 0.114 (inactive) in test [1] and 0.832 in the test on XIP peptide (Xip251-270). The z-score in test [2] is -0.237; in test [3], -1.6 (inactive); in test [4], -0.762 (inactive); in test [5], -0.352 (inactive).

On to `Cc1ccc(C(C)CC(O)C2C=CC3C(=O)N(c4ccccc4)C(=O)C3N2Nc2ccc([N+](=O)[O-])cc2)o1` (stereo unspecified), for which the composite z-score in test [1] is 0.099 (inactive); in the test with XIP peptide (Xip251-270), 0.839. Further, the z-score is -1.1 in test [2], -3.75 (inactive) in test [3], 0.161 (inactive) in test [4] and 0.568 (inactive) in test [5].

For `C=CCOC(=O)[C@@H]1[C@H]2C(=O)O[C@H](c3ccccc3)[C@H](c3ccccc3)N2[C@H](c2ccc(OCCOC(=O)[C@@H]3C[C@@H]4C(=O)N[C@@H](CCCCN(C)C)C(=O)N4[C@@H]3c3ccc(O)cc3)cc2)[C@@]12C(=O)Nc1ccc(I)cc12`, the results for the composite z-score (in test [1]; with XIP peptide (Xip251-270)) were 1.45 (inactive) and 0.783, respectively. The z-score in test [2] is -0.369; in test [3], 5.96 (inactive); in test [4] it was -0.0333 (inactive); in test [5], 0.121 (inactive).

For `C=CCOC(=O)[C@@H]1[C@H]2C(=O)O[C@H](c3ccccc3)[C@H](c3ccccc3)N2[C@H](c2ccc(OCCOC(=O)[C@@H]3C[C@@H]4C(=O)N5CCC[C@H]5C(=O)N4[C@@H]3c3ccc(O)cc3)cc2)[C@@]12C(=O)Nc1ccc(I)cc12`, the figures for the composite z-score (in test [1]; in the test on XIP peptide (Xip251-270)) were 0.393 (inactive) and 0.533, respectively. For the same molecule, the z-score in test [2] is -1.85; in test [3], 1.38 (inactive); in test [4], -0.946 (inactive); in test [5], -0.3 (inactive).

In the case of `CCCCCN1CC=CC23O[C@@H]4/C=C\CCCOC(=O)C4[C@H]2C(=O)N(C(CO)C(C)C)[C@@H]3C1=O` (stereo partly specified), the composite z-score was -0.0186 (inactive) in test [1] and 0.0798 with XIP peptide (Xip251-270). Further, the z-score is 0.609 in test [2], -4.65 (inactive) in test [3], -0.609 (inactive) in test [4] and -0.33 (inactive) in test [5].

For `COc1cc2c(cc1OC)CN(C(=O)[C@H]1[C@@H]3C(=O)O[C@@H](c4ccccc4)[C@@H](c4ccccc4)N3[C@@H](c3ccc(O)cc3)[C@]13C(=O)Nc1ccc(C#CCNC(N)=O)cc13)CC2`, the composite z-score in test [1] was -0.564 (inactive); in the test on XIP peptide (Xip251-270), 0.497. The z-score in test [2] was -0.599; in test [3] it was -1.24 (inactive); in test [4] it was -0.192 (inactive); in test [5], -0.245 (inactive).
